# Screens deposited in PubChem BioAssay by National Center for Advancing Translational Sciences (NCATS).
# D1 antagonist: antagonists of human D1 dopamine receptor; P21728; activity change, negative = inhibition, % at 10 µM; 360,000 compounds, 3.2% hits; HEK293 TREx D1 cells, calcium flux, dopamine EC80; hits give low values; AID 504652; in the data active = activity change below about -30%; note: % is set by controls: 0 for no effect and ±100 for the full control effect
#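 Antagonism measured as reduced calcium response to an EC80 dopamine addition following 180 s compound pre-read; cells were inducible HEK293 Trex D1 plated overnight at 30 C, read kinetically at 1 cycle/sec.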
# TRHR agonist: TRH receptor (human) agonism. P34981. TRHR cells, calcium flux fluo-8, FDSS agonist mode. activation, % at 2 µM. 360,000 compounds, 0.18% hits; note: 0% is about no effect
# Target sequence (P34981 whole entry, looked up): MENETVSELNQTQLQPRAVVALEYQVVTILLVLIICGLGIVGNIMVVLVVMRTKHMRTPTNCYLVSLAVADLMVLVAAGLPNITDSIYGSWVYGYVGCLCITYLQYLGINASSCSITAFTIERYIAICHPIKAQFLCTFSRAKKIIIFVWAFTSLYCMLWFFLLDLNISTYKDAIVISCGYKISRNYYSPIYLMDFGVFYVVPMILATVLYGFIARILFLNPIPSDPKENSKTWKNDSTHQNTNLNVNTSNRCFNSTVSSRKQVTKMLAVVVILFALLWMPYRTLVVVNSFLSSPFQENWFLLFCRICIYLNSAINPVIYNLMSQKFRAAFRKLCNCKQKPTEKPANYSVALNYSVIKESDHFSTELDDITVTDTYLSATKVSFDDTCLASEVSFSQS
#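 Fluo-8-loaded TRHR cells; 10 s baseline, compound added, kinetic Ca2+ fluorescence read 1/s, agonist mode.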
# TRHR PAM: allosteric enhancers of human TRH receptor. enhancement, % at 2 µM. TRHR cells, fluo-8 calcium fluorescence, EC20 TRH enhancement. 360,000 compounds, 0.66% hits. P34981; in the data active = enhancement above about 30%; note: 0% is about no effect
#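 Enhancer read-out: after compound pinning and an initial kinetic agonist-mode read, an EC20 of TRH (10 nM final) was injected and fluo-8 calcium signal (Ex 480/Em 530) followed at 1 s/cycle for 100 cycles in TRHR-expressing cells.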
# D1 agonist: activates the human D1 dopamine receptor; HEK293 T-REx D1 cells, calcium flux, agonist mode; activation, % at 2 µM; 360,000 compounds, 1% hits; note: 0% is about no effect
#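 Tetracycline-induced HEK293 TREx D1 cells, force-coupled to calcium signalling, were dye-loaded with a no-wash calcium kit. Compound was pin-added after a 10 s baseline. Fluorescence was read kinetically at 1 cycle/s for 180 s, with calcium rises flagged as agonism.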
# Glioma ERSR ind: induces the endoplasmic reticulum stress response in human glioma cells | U87-MG GRP78 promoter luciferase reporter, 16 h | AID 602332 | Potency, µM, without a hit: at the highest dose activation, usual class: activators | 420,000 compounds, 0.02% hits; active = well fitted activation curve with a large enough effect; note: potency is the fitted concentration of half-maximal effect; series mostly up to about 76 µM; % of control where 0% means no effect; nearly all actives have a fitted effect of over 35% in size
#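 ERSR induction read as luciferase luminescence (Bright-Glo, 10 min at room temperature) in stably transfected human U87-MG glioma cells exposed to compounds for 16 h, using GRP78 as sensor.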
# D1 potentiator: enhances dopamine response at the human D1 receptor; P21728; HEK293 TREx D1 cells, calcium flux, dopamine EC20 potentiation; potentiation, % at 10 µM; 360,000 compounds, 0.036% hits; AID 504651; in the data active = potentiation above about 30%; note: 0% is about no effect
# Starred values were filed as active, the others as inactive; / = not tested or not shown. An excerpt weighted towards active compounds, which were near 4% of everything screened. Cut-off read from the data, not from the text of the source, unless noted: active = activation above about 30%; inactive = the rest.
SMILES,D1 antagonist,TRHR agonist,TRHR PAM,D1 agonist,Glioma ERSR ind,D1 potentiator
COc1ccccc1Nc1nc(N)nc(CN2CCCCC2)n1,1,0,2,3,-3%,-2
CCc1ccc(-n2c(SCc3ccccc3F)nc3[nH]ncc3c2=O)cc1,5,0,1,3,-3%,-4
O=C(CCC(=O)c1ccc(F)cc1)NN1C(=O)NC2(CCCCC2)C1=O,-1,0,7,0,-3%,-1
COC(=O)c1ccc(CSc2ccc3nnc(-c4cccnc4)n3n2)o1,-46*,-1,-9,2,/,-14
CCC(NC(=S)NCc1ccc(F)cc1)c1ccccc1 (configuration not stated),-7,2,-2,40*,-3%,-1
Cc1ccc(NC(=O)c2sc3nc[nH]c(=O)c3c2C)c(C)c1,-48*,0,0,8,5%,-12
CCCN(Cc1ccccc1)C(=S)Nc1cccc(C(F)(F)F)c1,-32*,0,-2,4,-4%,6
CC(C)(C)NC(=O)c1ccccc1-c1nc2ccccc2s1,-10,1,5,2,-4%,-2
NC(=S)Cc1ccc(Cl)cc1Cl,2,-1,-2,3,-5%,-7
CCC[n+]1c(C)sc2c(OC)ccc(OC)c21,-9,0,-7,2,-5%,-2
Cc1cc2oc3c(c(=O)c2cc1C)C(c1ccc(F)cc1)N(CCCN1CCOCC1)C3=O (configuration not stated),-20,-1,37*,0,-5%,4
CC1CN(CC(=O)NCC2(N3CCOCC3)CCCC2)Cc2cc(Cl)ccc2O1 (configuration not stated),/,/,/,/,-3%,/
Nc1nc2c(nc(N3CCOCC3)n2COCCO)c(=O)[nH]1,/,/,/,/,-2%,/
CC(C)CN(C(=O)COC(=O)c1cccnc1Cl)c1c(N)n(Cc2ccccc2)c(=O)[nH]c1=O,-35*,1,-2,2,2%,-9
O=C(CNC(=O)c1ccco1)NNC(=O)c1n[nH]c(=O)c2ccccc12,/,/,/,/,-2%,/
Cc1ccc(CNC(=O)C2CCCN(c3nc4ccccc4o3)C2)cc1 (configuration not stated),-5,2,5,-1,-3%,-2
Cc1cc(C)n2cc(CSCC(=O)O)nc2n1,-35*,1,1,0,-3%,-6
Cc1ccc(-n2ncc3c(NCCCn4ccnc4)ncnc32)cc1,-13,0,31*,-3,1%,-1
COc1cc([C@@H]2[C@H]3CNCC=C3C(C#N)=C(N)C2(C#N)C#N)ccc1OC(C)C,-12,4,-2,3,-1%,-2
CC(C(=O)N(C)C1CCS(=O)(=O)C1)N1C(=O)/C(=C/c2ccc(F)cc2)SC1=S (configuration not stated),-42*,4,-6,12,-9%,-5
COc1ccc(CN2Cc3ccccc3OC(c3ccccc3OC)C2)cc1O (configuration not stated),/,/,/,/,-5%,/
COc1ccc(OC(=O)c2cccnc2)cc1,6,0,13,0,-5%,-2
CCN1CCc2c(OCc3ccccc3)cccc2C1=O,-38*,-2,-3,4,-4%,0
COc1cc(N)c(Cl)cc1NC(=O)c1ccccc1,-55*,0,7,4,-1%,-4
O=C(O)c1cccc(N/N=C/c2ccc(-c3ccccc3)cc2)c1,-17,-1,-3,4,-13%,0
CC(Oc1ccc(Cl)cc1Cl)C(=O)Nc1ccc(N2CCN(C)CC2)cc1 (configuration not stated),-60*,1,7,10,-4%,-16
CC(C)(C)OC(=O)CNC(=O)c1[nH]cnc1C(=O)NC1CCNCC1,/,/,/,/,-2%,/
COc1ccc(-c2noc(C3CCCN(C(=O)c4ccccc4)C3)n2)cc1 (configuration not stated),-39*,0,5,6,6%,-3
